From PubChem BioAssay AID1117319 (Southern Research Institute, 2015)
Where “and” joins values, the source holds several entries; their conditions need not be identical. Identical values can stand only once. Among all 260,000 compounds or so, about 1,500 (0.58%) were called active. Inconclusive results (about 5%) are left out.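 The calls were made as follows: active = inhibition above a set limit at one or more doses, reproduced on every date tested; inconclusive = results disagree between test dates, or hit never tested in dose response; inactive = the rest.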 A selection follows. Results with a measured potency or affinity are listed apart.

Target: Virion infectivity factor (Human immunodeficiency virus type 1 group M subtype B (isolate BH10)) + Virion infectivity factor (Human immunodeficiency virus type 1 group M subtype B (isolate BRU/LAI)) + Virion infectivity factor (Human immunodeficiency virus type 1 group M subtype B (isolate PCV12)) + Virion infectivity factor (Human immunodeficiency virus type 1 group M subtype B (isolate HXB2)) + DNA dC->dU-editing enzyme APOBEC-3G (Homo sapiens) (UniProt P69720+P69721+P69722+P69723+Q9HC16)
Assay: inhibitors of Vif binding to APOBEC3G peptide, primary screen, biochemical, TR-FRET, GST-Vif 1-94, biotin-A3G peptide, dose response retest (AID 1117319);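 also: Vif residues 1-94 fused to GST binding biotinylated APOBEC3G peptide 110-148; 0% = full assay without inhibitor and 100% = GST in place of GST-Vif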
Conditions: stronger effect = higher value

inhibition, inactive:
COCCCNC(=S)Nc1ccc2nc3n(c(=O)c2c1)CCCCC3 -4.36%, CCn1c(O)c(C=NC2CCCC2)sc1=S 5.46%, Oc1ccc(C=NC2CCCCC2)c(O)c1 21.7%, CCOC(=O)N1CCC(N2CC34C=CC(O3)C(C(=O)Nc3ccc(F)cc3)C4C2=O)CC1 (stereo not drawn) 5.89%, Cc1ccc(N2C(=O)Nc3cc(Cl)c(Cl)cc3N2O)cc1Cl 4.32%, CCN1CCN(CC(=O)Nc2cc(S(=O)(=O)N3CCCCC3)ccc2Cl)CC1 -1.15%, CC(C)(C)n1nnnc1C(c1ccc2ncccc2c1)N1CCC(O)CC1 (stereo not drawn) -3.23%, CN(C)N1C(N)=C(C#N)C(c2cccc([N+](=O)[O-])c2)C2=C1CC(C)(C)CC2=O (stereo not drawn) -5.57%, COc1ccc(C)c2sc(N(CCCN(C)C)C(=O)c3ccc(S(=O)(=O)N(C)C)cc3)nc12 -2.34%, CCn1c2ccccc2c2cc(NC(=O)c3ccc(C)c([N+](=O)[O-])c3)ccc21 8.31%, CCn1c2ccccc2c2cc(NC(=O)c3cccc([N+](=O)[O-])c3C)ccc21 -6.86%, C=CCCCN(Cc1ccccc1)S(=O)(=O)c1ccccc1Br -1.22%, COc1ccc(C(=O)COC(=O)c2cccc(-n3cnnn3)c2)c(OC)c1 3.56%, COC(=O)c1cccc(-n2cnnn2)c1 22.2%, CCOC(=O)c1cc(-c2ccc(OC)cc2F)nc2c1c(C)nn2CCC#N 15.4%, CC1=C(C(=O)OCc2ccccc2)C(c2cccs2)N2C(=O)CCSC2=N1 (stereo not drawn) -5.63%, CCOC(=O)CCn1cnc2ccc([N+](=O)[O-])cc2c1=O 10.2%, Cc1ccc(-c2ccc(=O)n(CCC(=O)N3CCN(c4cccc(C)c4)C(C)C3)n2)cc1 (stereo not drawn) 1.97%, CCOC(CNC(=O)c1cccc([N+](=O)[O-])c1)OCC 8.25%, O=C1CC(Sc2ncccc2C(=O)O)C(=O)N1 (stereo not drawn) 5.46%, Cc1cccc2c1NC(=O)C2(O)N1CCCC(C)C1 (stereo not drawn) 7.4%, C/C(=N\Oc1cccc(F)n1)c1ccc(Cl)cc1Cl -2.41%, CC(C)c1ccc(S(=O)(=O)N2CCN(CC(=O)c3ccc(O)c(O)c3)CC2)cc1 24.8%, O=C(CN1CCN(S(=O)(=O)c2ccc(Br)cc2)CC1)c1ccc(O)c(O)c1 23.1%, CC12CCCC(=O)C1CCC(=Cc1ccco1)C2=O (stereo not drawn) 2.03%, CC(C)(C)C1C/C(=C/c2ccccn2)C(=O)/C(=C/c2ccccn2)C1 (stereo not drawn) 2.61%, CC1C/C(=C/c2ccncc2)C(=O)/C(=C/c2ccncc2)C1 (stereo not drawn) 25.8%, COc1cc(/C=C2\CC(C(C)(C)C)C/C(=C\c3cc(OC)c(OC)c(OC)c3)C2=O)cc(OC)c1OC (stereo not drawn) 2.75%, CC1C/C(=C/c2ccccn2)C(=O)/C(=C/c2ccccn2)C1 (stereo not drawn) 19.4%, CCC1C/C(=C\c2cccnc2)C(=O)/C(=C/c2cccnc2)C1 (stereo not drawn) 9.28%, CCC(NC(=O)NNC(N)=S)(C(F)(F)F)C(F)(F)F 2.24%, CCOc1ccccc1N1CCN(C(=O)c2ccc(-c3ccc(OC(C)=O)cc3)cc2)CC1 -6.48%, Cc1cc(C)c(C(=O)CSc2nnc(C)s2)c(C)c1 -3.21%, CCOC(=O)C1C(=O)CC(C)(O)C(C(=O)OCC)C1c1cccc(OC(F)(F)C(F)F)c1 (stereo not drawn) 1.49%, Cc1cccc(OCc2nc(C#N)c(NCc3ccc4c(c3)OCO4)o2)c1 2.3%, C[C@H](NC(=O)c1ccco1)C(=O)OCC(=O)N1CC(=O)Nc2ccccc21 1.38%, COc1ccccc1NC(=O)CN(c1ccccc1F)S(C)(=O)=O 2.7%, Cc1ccc(S(=O)(=O)Nc2cccc(C(=O)N3CCN(c4ccccc4O)CC3)c2)cc1F -3.67%, COc1ncnc2c1ncn2CCCN(C)CCc1ccccn1 3.23%, Nc1nc(N)c2c(n1)CN(Cc1ccc(Cl)cc1)C2 -2.69%, Cc1ccc(C(=O)N/N=C\c2ccc(-c3ccc(Cl)cc3)o2)cn1 23.4%, Cc1cccc(C(=O)N/N=C/c2cc(Br)c(Br)o2)c1 0.73%, COC(=O)COc1ccc(S(=O)(=O)Nc2ccc3c(c2)OCCO3)cc1Cl -0.68%, COc1cccc(CNC(=O)CCCNS(=O)(=O)c2cccs2)c1 22.8%, COc1cccc(CNC(=O)CCS(=O)(=O)c2cccs2)c1 -7.15%, CC1(C)CC(=O)c2cc(OCC(=O)NCCCN3CCN(c4ccc(F)cc4)CC3)ccc2O1 -7.66% and 5.99%, O=C(O)CN1C(=O)CNC1=O -0.07%, CC(=O)Nc1ccc(S(=O)(=O)NCC(=O)OCC(=O)NCc2ccco2)cc1 7.01%, CCOC(=O)C1CCCN(C(=O)COC(=O)c2cc(=O)c3ccccc3o2)C1 (stereo not drawn) 29.1%, CC(C)n1cc(CN2CCCC(CNS(=O)(=O)c3cccc4cccnc34)C2)cn1 (stereo not drawn) 10.9%, Cc1cc(/C=C2\SC(N)=NC2=O)c(C)n1-c1ccccc1 19.3%, COC(=O)c1cccc(-n2c(C)cc(/C=C3\SC(=O)NC3=O)c2C)c1 3.07%, Cc1nn(C)cc1/C=C1\SC(=S)NC1=O -1.22%, Cc1cc(/C=C2\SC(=S)NC2=O)c(C)n1C1CC1 30.7%, Cc1cc(/C=C2\SC(=S)NC2=O)c(C)n1-c1ccc(O)cc1 71.3%, Cc1ccc(-n2c(C)cc(/C=C3\SC(=O)NC3=O)c2C)cc1 -6.8%, COc1cccc(CNC(=O)Cn2ncc3c(=O)oc4ccccc4c32)c1 -6.25%, Cc1cccc(-n2ccc(=O)c(C(=O)O)n2)c1 -11%, O=C(Nc1ccc(Cl)c(S(=O)(=O)N2CCOCC2)c1)c1ccccn1 -0.06%, O=C(O)CCCN1C(=O)C2C3CCC(C3)C2C1=O (stereo not drawn) 6.83%, Cc1cccc(C)c1-n1c(C)cc(/C=N\Nc2ccc([N+](=O)[O-])cn2)c1C 10.6%, Cc1cc(/C=N/Nc2ccc([N+](=O)[O-])cn2)c(C)n1-c1ccccc1 6.45%, Cc1ccccc1-n1c(C)cc(/C=N/Nc2ccc([N+](=O)[O-])cn2)c1C 6.93%, Cc1ccc(-n2c(C)cc(/C=N/Nc3ccc([N+](=O)[O-])cn3)c2C)cc1 12.6%, Cn1ncc(Cl)c1C(=O)NC(=S)Nc1sc2c(c1C#N)CCCCC2 1.11%, CC(=O)N(C1=C(O)c2ccccc2C(=O)C1=O)C1CCCCC1 -2.6%, O=C(NCc1ccco1)c1cccnc1Cl 2.06%, COc1cccc(NC(=O)Nc2cccs2)c1 19.8%, COc1ccc(NC(=O)Nc2cccs2)cc1Cl 3.45%, CC[C@@H]1CCCCc2ccccc2[C@@H](C(=O)C[C@@H](O)CC(C)=O)OC1=O -2.17%, CCC(=O)Nc1cccc(C2=NOC3(C2)C[C@@H](C(N)=O)N(C(=O)c2cc([N+](=O)[O-])cc([N+](=O)[O-])c2)C3)c1 (stereo partly drawn) 9.27%, C/C=C(/C)C(=O)Nc1cccc(C2=NOC3(C2)C[C@@H](C(N)=O)N(C(=O)CCCCC)C3)c1 (stereo partly drawn) 4.38%, C=C(C)C(=O)N1CC2(CC(c3cccc(NC(=O)COc4ccc(Cl)cc4)c3)=NO2)C[C@@H]1C(N)=O (stereo partly drawn) -2.13%, C/C=C(\C)C(=O)Nc1cccc(C2=NOC3(C2)C[C@H](C(N)=O)N(C(=O)C(c2ccccc2)c2ccccc2)C3)c1 (stereo partly drawn) 17.8%, CCC(=O)Nc1cccc(C2=NOC3(C2)C[C@@H](C(N)=O)N(C(=O)C(c2ccccc2)c2ccccc2)C3)c1 (stereo partly drawn) 5.6%, CCCCCC(=O)Nc1cccc(C2=NOC3(C2)C[C@H](C(N)=O)N(C(=O)CCCCC)C3)c1 (stereo partly drawn) 14.4%, CCC(=O)Nc1cccc(C2=NOC3(C2)C[C@@H](C(N)=O)N(C(=O)COc2ccc(Cl)cc2)C3)c1 (stereo partly drawn) 1.74%, C/C=C(\C)C(=O)Nc1cccc(C2=NOC3(C2)C[C@H](C(N)=O)N(C(=O)c2cc([N+](=O)[O-])cc([N+](=O)[O-])c2)C3)c1 (stereo partly drawn) 9.79%, Cc1ccc(-c2cc(C(=O)NC3=NCCS3)c3ccccc3n2)cc1C -1.5%, O=S(=O)(CC=CCS(=O)(=O)c1ccccc1)c1ccccc1 -17%, Cc1nc2nc(C(F)(F)F)[nH]c2nc1C 0.02%, CC(C)(C)NC(=O)C(c1ccc(F)cc1)N(Cc1ccco1)C(=O)CCC(=O)Nc1nccs1 (stereo not drawn) 5.5%, CN[C@@H](C)C(=O)NC[C@H]1O[C@@H](n2cnc3c(N)ncnc32)[C@H](O)[C@@H]1O -3.01%, CC1(C)CC(=O)c2c(O)cc(O)cc2O1 -0.4%, C/C=C(/C)C(=O)Nc1cccc(C2=NOC3(C2)C[C@@H](C(N)=O)N(C(=O)/C=C/CC)C3)c1 (stereo partly drawn) 13.8%, C/C=C\C(=O)Nc1cccc(C2=NOC3(C2)C[C@H](C(N)=O)N(C(=O)/C=C/CC)C3)c1 (stereo partly drawn) 5.75%, C/C=C(/C)C(=O)Nc1cccc(C2=NOC3(C2)C[C@@H](C(N)=O)N(C(=O)CC(c2ccccc2)c2ccccc2)C3)c1 (stereo partly drawn) 24%, CCC(=O)Nc1cccc(C2=NOC3(C2)C[C@@H](C(N)=O)N(C(=O)CC(c2ccccc2)c2ccccc2)C3)c1 (stereo partly drawn) 7.06%
